A selection: hits, their analogues and other compounds. The true share with any hit is near 3%.
ALOX15B inhib: blocks human 15-lipoxygenase 2 activity; AID 881; 110,000 tested, 0.56% active; O15296; purified 15hLO-2, xylenol orange hydroperoxide absorbance; Potency, µM (highest dose often 57.1 µM), without a hit: at the top dose activity change, negative = inhibition, hits mostly inhibitors; note: potency is the fitted concentration of half-maximal effect; nearly all actives have a fitted effect of over 60% in size
Target sequence (O15296 whole entry, looked up): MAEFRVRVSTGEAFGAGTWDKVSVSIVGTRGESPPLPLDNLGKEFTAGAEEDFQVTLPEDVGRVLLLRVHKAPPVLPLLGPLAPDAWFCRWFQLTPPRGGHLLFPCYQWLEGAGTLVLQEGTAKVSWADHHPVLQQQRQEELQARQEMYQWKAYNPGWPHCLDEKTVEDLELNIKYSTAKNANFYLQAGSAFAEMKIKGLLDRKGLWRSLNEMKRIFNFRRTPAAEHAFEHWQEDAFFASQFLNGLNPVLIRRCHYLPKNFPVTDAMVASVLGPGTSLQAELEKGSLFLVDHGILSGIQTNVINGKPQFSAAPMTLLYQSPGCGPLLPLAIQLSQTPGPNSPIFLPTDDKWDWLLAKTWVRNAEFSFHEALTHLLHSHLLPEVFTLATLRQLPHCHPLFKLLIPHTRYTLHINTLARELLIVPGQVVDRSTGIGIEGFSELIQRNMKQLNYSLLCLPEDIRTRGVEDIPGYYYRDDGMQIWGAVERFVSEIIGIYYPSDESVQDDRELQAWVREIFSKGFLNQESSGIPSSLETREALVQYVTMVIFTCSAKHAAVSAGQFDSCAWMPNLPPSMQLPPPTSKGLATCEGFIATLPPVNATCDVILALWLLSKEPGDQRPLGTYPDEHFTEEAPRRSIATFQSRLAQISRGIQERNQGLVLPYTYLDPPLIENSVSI
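Read-out: hydroperoxide product oxidises ferrous iron, measured as xylenol orange complex via the 573-to-405 nm absorbance ratio after 30 min. Reaction: 50 nM enzyme, 15 min compound preincubation, 45 uM arachidonic acid, 90 min RT, Hepes pH 7.5 with Triton X-100.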
PNC assembly inh: inhibitors of perinucleolar compartment assembly; 140,000 tested, 3.1% active; PC3M PTB-GFP, PNC prevalence imaging, 16 h; stronger effect = lower value; activity change (PNC), negative = inhibition, % at 10 µM;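 active = readout at or below -70, meaning at least 70% loss of cells showing the perinucleolar compartment, a nuclear body marking cancer cells; inconclusive = readout between -30 and a set limit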;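 note: plate controls were DMSO wells for no effect and camptothecin positive control wells for full effect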
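PC3M cells stably expressing PTB-GFP, 750–1000 cells/well, treated 16 h at 37 °C with compound (23 nl of library stock), in duplicate. After paraformaldehyde fixation and Hoechst stain, imaged at 20x; PNC prevalence scored by image analysis.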
12-hLO inh: inhibitors of human 12-lipoxygenase (ALOX12); purified 12-hLO, xylenol orange hydroperoxide absorbance; Potency, µM (doses to about 57.1 µM), inactives show at the top dose activity change, negative = inhibition, usual class: inhibitors; P18054; 150,000 tested, 0.12% active; note: potency is the fitted concentration of half-maximal effect; nearly all actives have a fitted effect of over 55% in size
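Xylenol orange chromogenic assay: hydroperoxide from 12hLO oxidises Fe(II), giving red-shifted Fe(III)-XO absorbance. Conditions: 150 nM enzyme, 40 uM arachidonic acid, 25 mM Hepes pH 7.0, 0.01% Triton X-100, 30 min, room temperature.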
IMPase cell inh: cell-permeable inhibitors of inositol monophosphatase (IMPase) | P97697 | CHO-M1 cells, IP1 accumulation, HTRF TR-FRET ratio | inhibition (IP1 accumulation), % at 46.1 µM | 120,000 tested, under 10 active | AID 901; active = well fitted curve in the direction sought with a large enough effect in the signal ratio, not every such curve was filed as active; inconclusive = small, poorly fitted or top-dose-only effect, or a change in a side signal; inactive = no such curve, though single readings can be large or run the other way; the % refers to the signal ratio;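 note: cells stimulated with carbachol in lithium chloride buffer; plate controls were DMSO basal wells for no effect and reference inhibitor wells for full effect; higher means more IMPase inhibition seen as more IP1 and lower FRET ratio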
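Seeded CHO-M1 cells were dosed with compound at up to 46 uM, stimulated with carbachol for 30 min, then lysed in IP-One detection reagents. Higher IP1 lowers the TR-FRET signal.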
Starred values were filed as active, the others as inactive; ? = inconclusive; . = no result shown; [ ] = dose if it differs, or a comment. Unless noted, calls come from the whole dose curve; as a rule, active = well fitted curve in the direction sought with a large enough effect; inconclusive = small, poorly fitted or top-dose-only effect, or another doubt; inactive = no such curve, though single readings can be large; an effect the other way counts as inactive or inconclusive. Unless noted, % is set by controls: 0 for no effect and ±100 for the full control effect.

SMILES | ALOX15B inhib | PNC assembly inh | 12-hLO inh | IMPase cell inh
CN1CC[C@@]2(CCN3CCc4c(oc5ccccc45)[C@@H]3C2)N(C)C1=O | 3% | . | -5% | -2
CCOc1ccc(C2=Nn3c(nnc3-c3ccccc3OC)SC2)cc1 | 9% | -86* | -8% | 8
CCOC(=O)C1CCCN(C(=O)CC(c2ccccc2)c2ccccc2)C1 (configuration not stated) | . | -100* | -1% | 8
O=C1CCCC2=C1C(c1ccc(Cl)cc1)N1C(=O)CCSC1=N2 (configuration not stated) | . | -100* | -6% | 13
Cc1cccc(-c2nnc3n2N=C(c2ccc(Br)cc2)CS3)c1 | 0% | 9 | 0% | 13
Cn1c(SCc2nc(-c3ccc(Cl)cc3)no2)nnc1-c1cccs1 | 5% | -111* | -4% | 7
CCCOc1ccc2c3c(c(=O)oc2c1OCCC)CCCC3 | -10% | -111* | 0% | 0
COc1ccc(CCC(C)NC2C3CC4CC(C3)CC2C4)cc1 (configuration not stated) | 18% | -108* | -1% | 14
Cc1ccc(O)c(NC(=O)c2ccc(Br)c(S(=O)(=O)N3CCCCC3)c2)c1 | . | . | . | 8
N#Cc1c(NC(=O)CSc2ncn[nH]2)sc2c1CCCCC2 | 35% | -117* | -3% | -6
COc1cc(OC)c(C2CC(=O)N3CN(c4ccccc4)CSC3=C2C#N)cc1OC (configuration not stated) | 10µM* | 12 | -22% | -4
CSc1cccc(NC(=O)CSc2nc3ccccc3o2)c1 | -16% | -98* | -9% | -4
COc1cc2c(cc1OC)C(c1ccccc1O)N(C1CC(=O)N(c3ccccc3)C1=O)CC2 (configuration not stated) | ? | ? | -7% | -16
COC(=O)CCS(=O)(=O)c1nc(-c2ccccc2)cc(C(F)(F)F)n1 | -15% | 20 | 0% | 20
CCc1ccc(C(=O)NC(=S)Nc2ccc3c(c2)OCCO3)cc1 | . | 12 | 14µM* | -1
CC(=O)[C@]1(O)CC[C@@H]2[C@H]3C[C@@H](C)C4=CC(=O)CC[C@@]4(C)[C@H]3[C@@H](O)C[C@]21C | -3%[11.4 µM] | . | -2%[11.4 µM] | .
O=C(O)C1CC=CCC1C(=O)Nc1ccc(F)c(F)c1 (configuration not stated) | 0% | -19 | -2% | 9
O=C(NCc1ccco1)c1cccc(S(=O)(=O)N2CCCCC2)c1 | . | -100* | -1% | -8
C/C=C/c1ccc(OCCOc2cc(C=O)ccc2OC)c(OC)c1 | . | -113* | -4% | .
Cn1c(SCC#N)nnc1-c1ccc2c(c1)OCO2 | . | -119* | 3% | 0
COc1ccccc1NC(=O)Cn1cnc2sc(C)c(S(=O)(=O)N3CCCCC3)c2c1=O | . | -113* | -1% | .
Cc1onc(-c2ccccc2Cl)c1C(=O)Nc1ncn[nH]1 | . | -1 | -2% | .
CCOC(=O)c1nonc1NC(C)=O | . | -100* | 5% | 2
CCOC(=O)N1CCC(N2Cc3cccc(C(=O)NC(C)c4ccc5c(c4)OCCO5)c3C2=O)CC1 (configuration not stated) | -3% | -15 | -2% | 3
COc1ccc(N2CCN(C(=O)CCS(=O)(=O)c3cccc4nsnc34)CC2)cc1 | . | -85* | -2% | -4
SMILES | ALOX15B inhib | PNC assembly inh | 12-hLO inh | IMPase cell inh
Brc1ccc(C=Nc2ccc(Nc3ccccc3)cc2)s1 | . | -7 | ? | 29
CCc1ccc2c(c1)[C@H]1OCC[C@H]1[C@@H](c1cccs1)N2 | . | -109* | 0% | .
Cc1ccc(S(=O)(=O)Nc2nc(C)c(NC(=O)Nc3ccc(Cl)cc3Cl)s2)cc1 | ? | ? | 7.1µM* | 6
O=[N+]([O-])c1ccccc1-c1cc(-c2ccccc2O)n[nH]1 | . | -83* | -10% | .
O=C(CCl)Nc1ccc(N=Nc2ccccc2)cc1 | . | -122* | -3% | .
O=C(COC(=O)Cn1cnc2ccccc21)Nc1ccc2c(c1)C(=O)c1ccccc1C2=O | . | 36 | -4% | .
Cc1cc(C)nc(SCSc2nc(C)cc(C)n2)n1 | 8% | 7 | 0% | 5
CC(C)(C)Cc1nnc(NS(=O)(=O)c2ccc(F)cc2)s1 | -1% | -82* | -4% | 8
O=C1CC(N2CCCN(C3CC(=O)N(c4ccc(F)cc4)C3=O)CC2)C(=O)N1c1ccc(F)cc1 (configuration not stated) | -18% | -13 | -2% | 4
Cc1c(NC(=O)COC(=O)c2cc(-c3ccc(-c4ccccc4)cc3)nc3ccccc23)c(=O)n(-c2ccccc2)n1C | . | -113* | 1% | .
CC1CC[C@@]2(C(=O)O)CCC3(C)C(=CCC4[C@]5(C)CC(O)C(O)[C@](C)(CO)C5C(O)C[C@@]43C)C2C1C (some centres not stated) | -10% | . | -1% | .
Cn1cnnc1SCC(=O)NCCc1ccccc1 | 1% | -17 | 1% | -10
CN(C)Cc1ccccc1-c1cncnc1NC1CC1 | 3% | . | 3% | .
Cc1noc(C)c1COc1ccc(C(=O)OCc2nnc(-c3ccc(Cl)cc3)o2)cc1 | -3% | -84* | -14% | 12
CCc1nc2ccccc2[nH]1 | 2% | 9 | 4% | -2
CNc1cc(-n2nc(C)cc2-c2ccccc2)ncn1 | 5% | -8 | 3% | 6
Cc1ccc2nc(-c3ccc(O)cc3)c(Nc3ccc4c(c3)OCCO4)n2c1 | -10% | -5 | -4% | -11
O=C(O)c1cccc(N2C(=O)C3CC=CCC3C2=O)c1 (configuration not stated) | . | -100* | 3% | 8
N#C/C(=C/c1ccc(N2CCOCC2)o1)c1nc2ccccc2[nH]1 | . | ? | -5% | ?
COc1ccc(NC(=O)N2CC[C@@]3(CCCN(C(=O)c4c(C)noc4C)C3)C2)cc1 | 11% | . | 4% | .
COc1ccc(N(C)S(=O)(=O)c2cccc(C(=O)OC(C(=O)Nc3cc(C)cc(C)c3)c3ccccc3)c2)cc1 (configuration not stated) | . | -102* | -1% | .
CC(C)(CNC(=O)c1sc2cc(F)ccc2c1Cl)N1CCOCC1 | . | -92* | -2% | .
O=C(N/N=C/c1ccc(N2CCCCC2)o1)c1ccccc1 | . | 50 | -8% | .
COc1cc2[nH]cc(C(=O)NCCc3ccccc3)c(=O)c2cc1OC | . | -100* | -1% | 9
CCC(=O)N(Cc1ccco1)c1nc(-c2cc(OC)ccc2OC)cs1 | . | -100* | -1% | -9
SMILES | ALOX15B inhib | PNC assembly inh | 12-hLO inh | IMPase cell inh
CC/C=C\C/C=C\C/C=C\C/C=C\C/C=C\C/C=C\CCC(=O)NCCO | . | . | -3% | .
CCOC(=O)N1CCC(NC(=O)Cn2nc(Cc3ccncc3)c3ccccc3c2=O)CC1 | 3% | -106* | 11% | -6
O=C(c1ccc(S(=O)(=O)c2ccccc2Cl)c([N+](=O)[O-])c1)N1CCCCCC1 | . | -105* | -6% | 10
CS(=O)(=O)c1cnc(-c2ccccc2)nc1Oc1ccc(Cl)cc1 | 3% | ? | 1% | 3
CCCCS(=O)CC(COc1ccc(Cl)cc1)OC(=O)c1ccccc1 (configuration not stated) | 7% | -119* | ? | 16
Cc1cccc(OCc2n[nH]c(=S)o2)c1 | -5% | -82* | -6% | -1
COc1ccccc1C1CC(c2ccccc2)Nc2ncnn21 (configuration not stated) | 40% | -10 | 6% | 6

Source: PubChem (National Center for Advancing Translational Sciences (NCATS))
